# Screening data from PubChem BioAssay.
# Sampled rows, rich in hits. Any-hit rate of the full collection: about 3.8%.
# S2 tox: Viability Counterscreen for Primary qHTS for Inhibitors of ATXN expression; S2 cells (HEK-293 line with an ATXN2-luciferase reporter) viability, CellTiter-Fluor protease fluorescence, 24 h; Potency, µM (titrated, usually from 56.7 µM), actives largely listed as cytotoxic; 0.49% of 400,000 active; further: nearly all actives have a fitted effect of over 40% in size
# TGFb SMAD3 inh: qHTS for Inhibitors of TGF-b; HepG2 CAGA-GFP TGF-b/SMAD3 reporter, GFP fluorescence, 18 h; TGF-beta stimulated, 500 pg/mL final; Potency, µM (top dose mostly 46.1 µM), for the others: top-dose activity, negative = inhibition, actives largely listed as inhibitors; 1.2% of 410,000 active; further: on the % scale 0 is the no-effect control and ±100 the full control effect; nearly all actives have a fitted effect of over 65% in size
#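 HEPG2 CAGA-GFP reporter cells (1000/well, DMEM with 1% FBS) received compounds, then recombinant TGF-beta at 500 pg/mL final for 18 hours at 37 degrees C. Per-cell GFP summed per well was normalised to unstimulated and stimulated DMSO controls before curve fitting.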
# HepG2 tox: qHTS for Inhibitors of TGF-b: Cytotox Counterscreen. Potency, µM (doses to about 46.1 µM), inactives show top-dose activity change, negative = cytotoxicity, actives largely listed as cytotoxic. HepG2 CAGA-GFP viability, ATP luminescence, 18 h. AID 588856, 2011. 0.76% of 410,000 active
#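 CellTiter-Glo luminescence gave cytotoxicity after 18 hours at 37 degrees C. The cells were HepG2 CAGA-GFP in 1% FBS DMEM, stimulated with 500 pg/mL TGF-beta after compound addition. %Activity was normalised to no-cell wells (complete cell-killing) and DMSO (no toxicity), and curves were fitted and classified.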
# Nrf2 block: Nrf2 qHTS screen for inhibitors; 2.1% of 360,000 active; Potency, µM (titrated, usually from 46 µM), for the others: top-dose activity change, negative = inhibition, hits mostly inhibitors; A549 ARE-Fluc reporter, luciferase luminescence, 18-24 h; further: on the % scale 0 is the no-effect control and ±100 the full control effect; nearly all actives have a fitted effect of over 60% in size
#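 Concentration-response testing used A549 ARE_Fluc cells at 5000 cells/well. Following an 18-24 h compound incubation, viability was read by fluorescence (Ex 405/Em 525) and luciferase output by luminescence.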
# A549 viability: Nrf2 qHTS screen for inhibitors: counterscreen for cytotoxicity | A549 ARE-Fluc cells, CellTiter-Fluor viability, 18-24 h | Potency, µM (series often up to 46 µM), inactives show top-dose activity change, negative = cytotoxicity, usual class: inhibitors | 0.16% of 390,000 active | AID 504648, 2011; further: on the % scale 0 is the no-effect control and ±100 the full control effect
#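 Cytotoxicity counterscreen: CellTiter-Fluor fluorescence was measured in A549 ARE_Fluc cells after 18-24 h of compound exposure in a concentration series. The subsequent BugLite luminescent read reports ARE-luciferase activity.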
# ATXN2 expr inh: Primary qHTS for Inhibitors of ATXN expression; HEK-293 ATXN2-luciferase reporter, luminescence, 24 h; Potency, µM (highest dose often 57 µM), without a hit: at the top dose activity change, negative = inhibition, actives largely listed as inhibitors; 0.72% of 360,000 active; AID 1745845, 2022; further: on the % scale 0 is the no-effect control and ±100 the full control effect; nearly all actives have a fitted effect of over 55% in size
#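 qHTS (up to 57 uM final) was run with 24 h compound exposure of reporter cells at 37 °C. Each well was multiplexed: SteadyGlo luminescence measured ATXN2-luciferase expression after a fluorogenic Gly-Phe-AFC viability readout (25 uM final).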
# An asterisk follows results filed as active; i = inactive; ? = inconclusive; . = no result given; [ ] = dose if it differs, or a comment. The call rests on the fitted dose curve; in most records, active means well fitted curve in the direction sought with a large enough effect; inconclusive means small, poorly fitted or top-dose-only effect, or another doubt; inactive means no such curve, though single readings can be large; an effect the other way counts as inactive or inconclusive. Potency means the concentration at half of the fitted maximal effect.
SMILES,S2 tox,TGFb SMAD3 inh,HepG2 tox,Nrf2 block,A549 viability,ATXN2 expr inh
COc1ccc(-n2ncc3c(=O)n(CC(=O)N4c5ccccc5CC4C)cnc32)cc1 (stereo unspecified),i,4.3%,1.3%,8.2µM*,?,-12.4%
COc1cccc(NC(=O)C2CCN(S(=O)(=O)c3ccc(N4CCCC4=O)cc3)CC2)c1,i,9.1%,-7.3%,.,.,.
O=C(N/N=C/c1ccc([N+](=O)[O-])cc1)c1[nH]ncc1Br,i,0.0%,-1.8%,?,0.6%,34.2%
O=C(COc1ccccc1C(=O)Nc1ccccc1)c1ccc(Br)cc1,i,-0.4%,13.7%,20.6µM*,?,.
Cc1ccc(Oc2coc3cc(O)ccc3c2=O)cc1,i,-1.1%,-7.8%,9.2µM*,1.2%,11.1%
Cc1ccc(CNc2ccc3c(c2)OCO3)cc1,i,-0.8%,12.6µM*,.,-24.1%,31.7%
O=C(C1CCN(S(=O)(=O)c2ccc3c(c2)OCCO3)CC1)N1CCc2ccccc21,i,-5.9%,0.5%,14.6µM*,-0.1%,-10.4%
Cc1ccc(Cn2ncc3c(N4CCN(c5ccccc5C)CC4)ncnc32)cc1,?,?,-27.1%,20.6µM*,?,-22.6%
CCOc1ccc(S(=O)(=O)Nc2ccc(C(=O)N3CCCC3)cc2)cc1,i,-1.0%,-3.2%,-21.9%,1.6%,-6.0%
Cc1ccccc1C(=O)OCc1cnc(Cl)s1,i,-16.4%,-19.3%,7.0%,14.2%,-25.4%
Cc1ccc2c(c1)C1CN(C)CCC1N2S(=O)(=O)c1ccccc1F (stereo unspecified),i,-11.2%,-3.3%,8.4%,3.3%,-14.5%
CCSc1nc2ccccc2n1CC(N)=O,i,40.0%,8.6%,.,-1.0%,0.2%
O=C(Nc1ccccc1)Nc1ccc2ocnc2c1,i,-5.7%,-14.0%,?,6.4%,8.3%
CCOc1ccc(-c2nn3c(-c4cc(-c5ccccc5)n[nH]4)nnc3s2)cc1,.,-8.1%,-13.2%,-18.9%,3.9%,.
CC(C)c1ccc(NC(=O)CSc2nc(=O)n(Cc3cccnc3)c3c2CCC3)cc1,i,11.2µM*,-46.7%,.,-1.5%,-38.7%
Cc1cc(/C=N/n2cnnc2)c(C)n1-c1ccc(Cl)cc1,i,12.6%,-0.4%,-12.4%,6.1%,-1.1%
CN(C(=O)c1coc(=O)c2ccccc12)c1ccc(Br)cc1,i,-27.0%,42.5%,4.9%,3.9%,-6.5%
O=C(Cn1ncc(Cl)c(Cl)c1=O)NC(=O)NC1CCCCC1,29.9µM*,?,-52.5%,7.2%,-4.8%,?
Cc1cc2c(s1)c1cnn(Cc3c(C)cc(F)cc3C)c(=O)c1n2C,.,.,.,6.9%,2.9%,.
COc1ccc(C2c3c(-c4ccccc4)n[nH]c3C(=O)N2c2ccc(C(=O)O)cc2)cc1 (stereo unspecified),i,6.0%,16.1%,-14.1%,0.9%,-24.8%
CN(C)CCN(Cc1ccco1)C(=O)c1cc2c(s1)-c1ccccc1OC2,.,?,12.6µM*,8.1%,-9.2%,.
CC(=O)N(Cc1ccc(F)cc1)C1=C(NCCc2ccccc2)C(=O)c2ccccc2C1=O,28.2µM*,?,3.98µM*,20.6µM*,23.1µM*,12.6µM*
O=S(=O)(NCc1ccccc1Cl)c1ccc(-c2cnc(C3CC3)o2)cc1,?,?,-36.0%,.,-0.2%,?
CC(C)Cc1ccc(S(=O)(=O)Nc2ccc3[nH]c(=O)[nH]c3c2)cc1,i,0.6%,-11.1%,18.4µM*,0.1%,-8.7%
COc1cccc(N=Nc2ccc(O)c3ncccc23)c1,15.8µM*,?,-8.6%,?,?,?
SMILES,S2 tox,TGFb SMAD3 inh,HepG2 tox,Nrf2 block,A549 viability,ATXN2 expr inh
Cc1ccc(C)c(N2CCN(C(=O)c3cc4ccc5cccnc5c4[nH]3)CC2)c1,.,15.8µM*,-22.6%,?,-15.5%,.
O=C(c1ccc(Cn2cc(Cl)c([N+](=O)[O-])n2)cc1)N1CCN(Cc2ccccc2)CC1,i,?,-28.9%,20.6µM*,-11.4%,.
O=C(COC(=O)/C=C/c1ccccc1)Nc1ccc(Cl)cn1,i,-16.1%,-7.8%,-1.2%,-3.3%,-12.6%
C=CCSc1nsc(NC(=O)Nc2ccc(F)cc2)n1,8.91µM*,6.31µM*,-37.9%,?,?,?
Cc1ccc(-c2csc(=S)n2CC(=O)OCC(=O)NC(C)C(C)C)cc1 (stereo unspecified),i,?,-26.8%,-23.0%,-2.7%,1.5%
O=C(c1ccc([N+](=O)[O-])s1)N1CCN(c2cccc(Cl)c2)CC1,?,11.2µM*,-97.8%,?,-19.1%,-24.7%
Cc1cc(NC(=O)c2ccc(Br)o2)ccc1NC(=O)c1ccco1,i,15.3%,10µM*,22.5%,0.5%,8.0%
CCN(CC)CCNC(=O)c1cc(-c2ccc(Br)s2)nc2ccccc12,.,?,-127.8%,-1.0%,-17.4%,.
COc1ccc(CCNC(=O)CSc2nnc3ccccn23)cc1,i,0.447µM*,3.0%,3.0%,5.0%,6.7%
COc1ccc(-c2cc3ccccc3nc2N)cc1OC,i,-8.5%,-26.7%,16.4µM*,-1.2%,.
Cn1nnnc1Sc1ncnc2scc(-c3ccccc3Cl)c12,?,?,2.5%,25.9µM*,-3.7%,20µM*
C/C(=N\Nc1nc(C)c(C)s1)c1ccc([N+](=O)[O-])cc1,.,8.6%,-18.4%,-13.3%,-0.7%,29.9µM*
CC(C)(C)S(=O)N1Cc2cc(C(=O)N[C@@H]3CCN(Cc4ccccc4)C3)nc(-c3cccc(-c4cc5ccccc5o4)c3)c2[C@@H]1CCO (stereo partly specified),?,?,-32.7%,.,.,?
Cc1oc(-c2ccccc2F)nc1CS(=O)(=O)CC(=O)N1CCOCC1,i,-4.1%,-13.8%,-13.4%,7.5%,13.3%
CCCC(CCC)C(N)=O,i,.,.,.,.,.
O=C(NCC1COc2ccccc2O1)c1cc(S(=O)(=O)N2CCOCC2)c(Cl)cc1Cl (stereo unspecified),i,9.3%,-6.6%,23.1µM*,0.5%,-8.4%
COc1ccc(C2NC(c3ccc4c(c3)OCO4)=CC(c3ccccc3O)N2)cc1OC (stereo unspecified),.,-6.5%,0.5%,3.3%,-5.2%,.
COc1cc(OC)c(C=Cc2ccncn2)c(OC)c1,i,-1.7%,-8.0%,.,.,.
